Screening results (PubChem BioAssay)
NPC1 promoter act – NPC1 promoter activation | Huh7 NPC1 promoter luciferase reporter, 24 h | Potency, µM (titrated, usually from 9.22 µM), hits mostly activators | 320,000 compounds, 2.4% hits; note: nearly all actives have a fitted effect of over 60% in size
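Huh7 reporter cells (NPC1 promoter driving luciferase) are dosed with compound for 24 h at 37 °C, 5% CO2; luciferase detection reagent is then added and luminescence measured after 10 min at ambient temperature.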
Rab9 promoter act – activators of Rab9 promoter. Huh7 Rab9 promoter-luciferase reporter, luminescence, 24 h. Potency, µM (top dose mostly 9.22 µM), usual class: activators. 320,000 compounds, 2.8% hits. AID 485297; note: nearly all actives have a fitted effect of over 60% in size
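Measured in stably transfected Huh7 cells bearing a Rab9 promoter–luciferase construct: 24 h compound treatment at 37 °C, followed by luminescence detection.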
SMN2 splice enh – increases expression of the SMN2 splice variant | HEK293 SMN2-luciferase splicing reporter, luminescence, 30-36 h | Potency, µM (doses to about 46.1 µM), hits mostly activators | 210,000 compounds, 2.8% hits | AID 1458; note: nearly all actives have a fitted effect of over 55% in size
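HEK293 cells carry an SMN2 […]–luciferase reporter in which exon 7 inclusion puts luciferase in frame. Cells were plated 10-12 h before compound addition, then incubated 30-36 h at 37C. ONE-Glo luminescence was read; sodium butyrate at 4.5 mM final served as control.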
ELG1 genotox – genotoxicity induction in ELG1-luciferase HEK293T cells; HEK293T ELG1-luciferase reporter, luminescence, 16 h; Potency, µM (series often up to 46 µM), hits mostly activators; 330,000 compounds, 1.3% hits; note: nearly all actives have a fitted effect of over 60% in size
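Step 1: seed 2,000 HEK293T ELG1-luciferase cells per well. Step 2: add compound or DMSO, incubate 16 hr at 37 °C. Step 3: ONE-Glo, 30 min at room temperature, read luminescence.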
FLuc modulator – inhibits or activates purified firefly luciferase, miR-21 counter-screen; AID 588342; Potency, µM (top dose mostly 57.5 µM), usual class: inhibitors; purified FLuc, Km substrates, luminescence inhibition; 360,000 compounds, 6.9% hits; P08659; note: nearly all actives have a fitted effect of over 55% in size
Target sequence (P08659 whole entry, looked up): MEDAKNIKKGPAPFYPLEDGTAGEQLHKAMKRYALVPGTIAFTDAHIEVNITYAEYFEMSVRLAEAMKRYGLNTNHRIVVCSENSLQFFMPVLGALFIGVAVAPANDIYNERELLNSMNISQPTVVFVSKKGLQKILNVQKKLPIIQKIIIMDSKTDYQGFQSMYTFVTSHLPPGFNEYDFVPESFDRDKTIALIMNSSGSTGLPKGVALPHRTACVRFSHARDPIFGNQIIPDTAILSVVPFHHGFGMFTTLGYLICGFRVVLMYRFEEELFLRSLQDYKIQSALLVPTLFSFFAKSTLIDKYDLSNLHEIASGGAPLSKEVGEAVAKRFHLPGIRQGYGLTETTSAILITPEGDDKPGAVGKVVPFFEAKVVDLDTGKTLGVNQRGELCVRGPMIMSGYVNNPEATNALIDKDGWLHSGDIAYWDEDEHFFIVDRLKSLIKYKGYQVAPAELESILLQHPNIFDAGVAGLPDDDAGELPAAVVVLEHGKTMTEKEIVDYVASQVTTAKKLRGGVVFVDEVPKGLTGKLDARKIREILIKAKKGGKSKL
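Biochemical qHTS of compounds, final roughly 60 µM downward over six points, against 10 nM purified firefly luciferase using Km concentrations of substrates (10 uM D-luciferin, 10 uM ATP) in Tris acetate pH 7.5 buffer; luminescence output.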
Numbers stand for hits; n = inactive; u = inconclusive; x = no result given; ! = repeats disagree; [ ] = remark or other dose. An excerpt weighted towards active compounds, which were near 7.5% of everything screened. Calls come from the whole dose curve; as a rule, active = well fitted curve in the direction sought with a large enough effect; inconclusive = small, poorly fitted or top-dose-only effect, or another doubt; inactive = no such curve, though single readings can be large; an effect the other way counts as inactive or inconclusive.

SMILES	NPC1 promoter act	Rab9 promoter act	SMN2 splice enh	ELG1 genotox	FLuc modulator
CC(C)C(=O)N1CCN(c2nc(-c3ccc(Cl)cc3)cs2)CC1	n	n	x	n	n
O=C(NCc1ccccc1)c1cc(-c2cccs2)on1	u	u	n	n	u
COc1ccc(CNc2oc(/C=C/c3cccc(OC)c3)nc2C#N)cc1	x	x	n	x	n
CN(C)c1ccc(C(=O)OCC(=O)c2ccc[nH]2)cc1	x	x	x	16µM	x
O=c1c2ccccc2nc(-c2ccc(Br)cc2)n1Cc1ccccc1	n	n	n	n	n
COC(=O)CC(=O)CSc1nc2c(cc1C#N)CCC2	n	n	1.26µM	n	13.5µM
O=C(COC(=O)C1CCCCC1)Nc1ccccc1OC(F)F	n	n	n	n	24µM
COc1cc(C(=O)NCC(c2cccnc2)N2CCc3ccccc3C2)cc(OC)c1OC (stereo not given)	x	x	x	x	n
O=C(c1ccco1)N1N=C(c2ccc(Cl)cc2)CC1c1ccco1 (stereo not given)	n	n	x	n	u
CC(=O)c1cc2c(cc1N/C(=N/S(=O)(=O)c1ccc(C)cc1)c1ccc(F)cc1)OCO2	x	x	x	x	n
C/C(=N\NC(=O)c1ccc(Cl)c(Cl)c1)c1ccccn1	n	n	x	u	u
COc1ccc(C(=O)N/C(=C\c2cn(C)c3ccccc23)C(=O)NCCCn2ccnc2)cc1	n	n	x	n	n
CCCCNC(=S)NNC(=O)c1cccnc1	n	n	n	n	n
COc1cccc(/C=N/c2nc3ccccc3[nH]2)c1O	n	n	x	n	19µM
O=[N+]([O-])c1cccc(S(=O)(=O)Nc2ccc(-c3ccc(N4CCCC4)nn3)cc2)c1	n	n	x	n	30µM
CC[C@H](CC[C@H](C)[C@@H]1CC[C@@H]2[C@H]3CC=C4C[C@@H](O)CC[C@]4(C)[C@H]3CC[C@]21C)C(C)C	x	x	n	x	x
CC(=O)c1ccc(NC(=O)Nc2cccc3ccccc23)cc1	n	u	x	u	u
O=c1oc2ccccc2cc1-c1cn2cc(Cc3cc(Cl)ccc3Cl)sc2n1	x	x	n	x	n
CCOC(=O)c1c(C)[nH]c(C(=O)N/N=C\c2ccccc2O)c1C	n	n	n	u	6.7µM
CC(=O)c1ccc(S(=O)(=O)Nc2cccc(-c3ccc(N4CCCC4)nn3)c2)cc1	x	x	x	x	9.5µM
COc1ccc(C(=O)Nc2nc3cc4c(cc3s2)OCO4)c(OC)c1	0.794µM	0.794µM	x	u	0.426µM
O=C(CN1C(=O)CCSc2ccccc21)Nc1ccc(C(F)(F)F)cc1	x	x	n	x	n
COc1ccc2c(c1OC)C(=O)N1c3ccccc3SC21 (stereo not given)	2.5µM	2.8µM	11µM	u	2.4µM
O=C(NC1CCCC1)c1noc2c1CCCCC2	u	u	10µM	14µM	u
CCOc1ccc(C(=O)Nc2nc3ccccc3[nH]2)cc1OCC	n	n	n	n	u
SMILES	NPC1 promoter act	Rab9 promoter act	SMN2 splice enh	ELG1 genotox	FLuc modulator
O=C(Nc1ccc2c(c1)CCC2)c1ccccc1	1.3µM	0.5µM	2µM	2.6µM	1.1µM
COc1cc(CN2CCN(C(=O)c3ccc(-c4ccccc4)cc3)CC2)cc(OC)c1OC	n	n	x	u	21µM
O=C(O)Cn1cc(/C=N/Nc2ccc([N+](=O)[O-])cn2)c2ccccc21	n	n	x	n	13µM
COc1ccc(/C=C\C(=O)Oc2cccc(/C=N/NC(=O)Cc3ccc(OC)c(OC)c3)c2)cc1	u	u	13µM	u	11µM
O=C(NC1CCCCC1)C(c1ccncc1)N(C(=O)c1csnn1)c1cccc(F)c1 (stereo not given)	n	n	x	n	n
O=C(Nc1ccc2c(c1)OCCO2)c1ccc2ccccc2n1	n	4.5µM	11µM	u	2.1µM
COc1cccc(/C=C2/C(=O)NN(c3ccc(F)cc3)C2=O)c1	n	n	x	n	21µM
CCOc1ccccc1CNC(=O)Cn1c(-c2ccccc2)cc(C(C)=O)c1C	x	x	n	x	n
CCCOc1ccc(C(=O)Nc2ccc3oc(-c4ccc(N(C)C)cc4)nc3c2)cc1	x	x	n	x	n
CC(C)OC(=O)CC(=O)CSc1nc2c(cc1C#N)CCC2	n	n	n	n	19µM
CN1CCN(c2ccc(NC(=O)c3ccco3)cc2Cl)CC1	0.4µM	0.63µM	x	8.2µM	4.8µM
CCCN(CCC)S(=O)(=O)c1ccc(C(=O)Nc2ccc(OCC(=O)N3CCOCC3)cc2)cc1	n	n	n	n	n
Cc1cc2oc(=O)c(CC(=O)NCCCO)c(C)c2c2occ(C(C)(C)C)c12	n	n	x	n	11µM
Cc1cc(C)cc(OC(=O)c2cc(-c3ccc(Cl)cc3)on2)c1	x	x	x	x	n
COc1ccc(C(=O)Oc2ccc3oc(=O)sc3c2)cc1	n	n	n	u	11µM
Cc1ccc(-c2nn(-c3ccccc3)cc2CC(=S)N2CCOCC2)cc1	n	n	x	n	n
Cc1nn(-c2ccc(N3CCOCC3)nn2)c(C)c1CCC(=O)Nc1ccc(F)cc1F	x	x	x	x	n
Cc1ccc(-c2nc3ccccc3o2)cc1NC(=O)c1ccc2c(c1)OCO2	u	n	x	7.31µM	u
N/C(=N\OC(=O)c1ccc(Cl)cc1Cl)c1ccc(Cl)cc1	1.4µM	1.6µM	n	u	0.54µM
Cn1c(CCNC(=O)c2ccco2)nc2cc(NC(=O)c3ccco3)ccc21	u	u	11µM	u	24µM
Cc1ccc(CNC(=O)CN2C(=O)CSc3ccc(S(=O)(=O)N4CCCC4)cc32)cc1	x	x	x	x	n
O=C(CSc1ccccn1)N1CCc2ccccc21	2.5µM	1.1µM	11µM	u	11µM
CCC(C)[C@H](NC(=O)NCc1ccc(S(N)(=O)=O)cc1)C(=O)O (stereo not given in full)	n	n	x	n	n
CC(C)N(Cc1nnc(-c2ccc(Cl)cc2)o1)C(=O)c1cc2ccccc2o1	n	n	x	n	u
O=C(CSc1nnc(Nc2ccccc2)s1)NN1C(=O)NC2(CCCCC2)C1=O	n	n	n	n	19µM
SMILES	NPC1 promoter act	Rab9 promoter act	SMN2 splice enh	ELG1 genotox	FLuc modulator
Cc1cc(C)c2c(N)c(C(=O)NC3CCCC3)sc2n1	n	n	n	n	u
CCOc1ccc(CNC(=O)c2ccc3c(c2)sc2nc(-c4ccc(OC)cc4)cn23)cc1	x	x	x	x	n
O=C(NCc1ccco1)c1cc2cc(Br)ccc2o1	n	u	x	n	17µM
O=c1[nH]ncc(N/N=C\c2ccc(O)cc2O)c1Cl	n	n	n	u	u
Cc1ccnc(N2CCC(C(=O)Nc3ccc4c(c3)OCCO4)CC2)n1	n	n	x	n	u
CC1=NN(c2ccccc2)C(=O)/C1=C\c1ccc(Br)s1	n	n	n[1.84 µM]	u	9.5µM
COc1ccc2c(CNC3CCC(C)CC3)c(C(=O)O)n(Cc3ccccc3)c2c1 (stereo not given)	x	x	x	x	n
COc1ccc(C(=O)NCCn2ccc3ccccc32)c(OC)c1	u	u	n	u	21µM
COc1cccc(C(=O)Oc2ccc3ccc(O)cc3c2)c1	n	n	x	n	6µM
